Measurements reported in PubChem BioAssay.
Where “and” joins values, the source holds several entries; their conditions need not be identical. Equal entries are not always repeated. Calls of active or inactive are those of the source. Unless noted, the rule behind the calls is not given here.

Columns and labels:
[1] = HepG2 liver cancer cell viability effects, profiling panel, resazurin fluorescence, 24 h, PK04 Diversity Set (AID 1172); details: higher = more signal; note: test concentration not given here
[2] = basal S. cerevisiae growth modulation, no modifier, primary screen, OD600, strain BY4716, 24 h, basal condition (AID 1173); details: OD600, 24 h, higher = more signal, called active from +8 up or from −8 down
[3] = MM1S myeloma cell viability, profiling panel, resazurin fluorescence, basal, 24 h, PK04 Diversity Set (AID 1174); details: higher = more signal, called active from +8 up or from −8 down;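 note: MM1S multiple myeloma cell line; test concentration not given here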
[4] = target: Dihydroorotate dehydrogenase (quinone), mitochondrial (Plasmodium falciparum (isolate 3D7)) (UniProt Q08210); experiment: PfDHODH enzyme inhibitors, primary screen, biochemical, C-terminal His tag, absorbance 600 nm (AID 1175); details: DCIP absorbance 600 nm, higher = more signal, called active from +8 up or from −8 down;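 note: recombinant parasite enzyme with a five histidine tag at its C terminus; test concentration not given here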
[5] = P. aeruginosa biofilm formation inhibitors, primary screen, strain PAO1, LB-PBS medium, absorbance 600 nm (AID 1176); note: test concentration not given here; details: P. aeruginosa PAO1 growth/biofilm, A600, 12 h; higher = more signal
[6] = S. cerevisiae RM11-1a growth modifiers, primary screen, strain RM11-1a, OD600, basal, 24 h (AID 1177); details: OD600, 24 h, higher = more signal, called active from +8 up or from −8 down;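 note: cultures grown under basal conditions with no added stressor; test concentration not given here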
[7] = E. coli acrAB mutant growth effects, primary screen, E. coli filamentation inducers, strain DRC39, OD650, 24 h (AID 1178); details: higher = more signal, called active from +8 up or from −8 down;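 note: growth measured as culture turbidity by optical density at 650 nm; test concentration not given here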
[8] = E. coli acrAB mutant growth effects, primary screen, E. coli filamentation inducers, strain DRC39, OD650, 48 h (AID 1179);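 note: screen aims at cell division blockers that make cells filament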; details: E. coli DRC39 delta-acrAB growth, higher = more signal, called active from +8 up or from −8 down
[9] = RPMI8226 myeloma cell viability, profiling panel, resazurin fluorescence, basal, 24 h, PK04 Diversity Set (AID 1180); details: higher = more signal;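 note: RPMI8826 multiple myeloma cell line at 5000 cells per well; test concentration not given here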
[10] = target: E3 ubiquitin-protein ligase XIAP (Homo sapiens) (UniProt P98170); experiment: XIAP binders, primary screen, biophysical, small-molecule microarray, fluorescence 635 nm (AID 1181); details: small-molecule microarray binding, higher = more signal;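 note: score merges 667 nm emission and signal to noise over triplicate slides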
Sequence of E3 ubiquitin-protein ligase XIAP (Homo sapiens) (P98170 whole entry, looked up): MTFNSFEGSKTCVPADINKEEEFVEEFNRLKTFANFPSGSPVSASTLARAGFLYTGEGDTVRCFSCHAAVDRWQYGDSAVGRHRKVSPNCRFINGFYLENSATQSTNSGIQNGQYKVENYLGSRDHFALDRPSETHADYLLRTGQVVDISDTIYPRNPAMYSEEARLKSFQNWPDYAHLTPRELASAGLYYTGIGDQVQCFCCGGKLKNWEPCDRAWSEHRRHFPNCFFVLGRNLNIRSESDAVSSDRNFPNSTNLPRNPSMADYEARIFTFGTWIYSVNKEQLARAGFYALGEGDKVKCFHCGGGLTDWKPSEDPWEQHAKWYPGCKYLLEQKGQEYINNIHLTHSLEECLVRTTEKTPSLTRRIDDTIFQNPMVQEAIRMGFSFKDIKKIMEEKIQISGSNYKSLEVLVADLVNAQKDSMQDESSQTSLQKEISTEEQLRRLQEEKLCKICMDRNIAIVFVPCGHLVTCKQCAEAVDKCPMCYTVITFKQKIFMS

Sequence of Dihydroorotate dehydrogenase (quinone), mitochondrial (Plasmodium falciparum (isolate 3D7)) (Q08210 whole entry, looked up): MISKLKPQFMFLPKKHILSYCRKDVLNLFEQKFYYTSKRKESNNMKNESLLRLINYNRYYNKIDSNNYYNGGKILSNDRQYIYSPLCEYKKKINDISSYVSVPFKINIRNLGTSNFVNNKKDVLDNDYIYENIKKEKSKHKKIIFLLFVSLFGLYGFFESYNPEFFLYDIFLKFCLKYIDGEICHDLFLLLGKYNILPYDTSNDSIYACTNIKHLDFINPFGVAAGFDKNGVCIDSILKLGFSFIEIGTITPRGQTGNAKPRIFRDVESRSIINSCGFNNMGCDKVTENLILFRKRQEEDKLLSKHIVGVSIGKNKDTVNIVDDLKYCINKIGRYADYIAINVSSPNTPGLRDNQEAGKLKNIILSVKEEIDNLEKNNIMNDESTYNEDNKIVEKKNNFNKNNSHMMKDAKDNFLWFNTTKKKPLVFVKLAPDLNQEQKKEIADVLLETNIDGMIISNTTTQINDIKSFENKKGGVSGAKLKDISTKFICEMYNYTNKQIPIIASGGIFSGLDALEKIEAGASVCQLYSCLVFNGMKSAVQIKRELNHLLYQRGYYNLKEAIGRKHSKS

Row | SMILES | z-score [1] | z-score [2] | z-score [3] | composite z-score [4] | z-score [5] | z-score [6] | z-score [7] | z-score [8] | z-score [9] | composite z-score [10]
1 | CC(CO)N1C(=O)[C@@H]2C3C(=O)OCCC=C[C@H]3OC23C=CCN(CCN2CCOCC2)C(=O)[C@@H]13 (some centres undefined) | -0.437 and 0.303 | 0.401 (inactive) and 0.191 (inactive) | -1.45 (inactive) and -0.517 (inactive) | -1.07 (inactive) and -2.08 (inactive) | 0.0405 (inactive) and 0.0809 (inactive) | 0.819 (inactive) and -0.631 (inactive) | -0.831 (inactive) and -0.259 (inactive) | -0.839 (inactive) and -0.358 (inactive) | -1.03 and -0.76 | 0.16 and 0.219
2 | CCOC(=O)[C@H](Cc1ccccc1)NC(=O)CCC1CC(OC(=O)NCc2cccc3ccccc23)CC2(CCCC(COC(=O)NCCCN3CCCC3=O)O2)O1 (some centres undefined) | 0.968 | -1.78 (inactive) | 1.07 (inactive) | -1.19 (inactive) | 0.639 (inactive) | -0.697 (inactive) | -0.35 (inactive) | -0.209 (inactive) | 1.75 | -0.336
3 | C=CCN(CCCC)C(=O)C(c1cccs1)N(C(=O)/C=C\C(=O)O)c1ccc(CCO)cc1 (centres undefined) | -0.289 and -0.837 | -0.561 (inactive) and -0.0853 (inactive) | -0.508 (inactive) and -2.49 (inactive) | -0.133 (inactive) and 0.117 (inactive) | -0.208 (inactive) and -0.469 (inactive) | 0.24 (inactive) and 0.473 (inactive) | 0.596 (inactive) and 0.709 (inactive) | 0.597 (inactive) and 0.915 (inactive) | -0.213 and -0.931 | -0.102 and 0.0641
4 | COc1ccc(O[C@H]2C=C[C@@H](c3ccccc3)O[C@@H]2COC(=O)CCC(C)=NO[C@H](C)c2cn([C@H](CO)Cc3ccccc3)nn2)cc1 | 0.327 and 0.346 | 0.496 (inactive) and 1.83 (inactive) | 0.149 (inactive) and -0.116 (inactive) | 0.899 (inactive) and -0.413 (inactive) | -1.31 (inactive) and -0.491 (inactive) | 0.581 (inactive) and 1.67 (inactive) | 0.521 (inactive) and 0.693 (inactive) | -0.313 (inactive) and 0.596 (inactive) | 0.651 and 0.198 | -0.252 and -0.188
5 | C=CCN(C(=O)C1N(CCOCCO)C(=O)C2C(C(=O)O)C3C=CC21O3)C(C)(C)C (centres undefined) | 0.0542 and -0.741 | -0.0565 (inactive) and 0.494 (inactive) | -0.2 (inactive) and -1.16 (inactive) | 0.256 (inactive) and 1.36 (inactive) | -0.0558 (inactive) and 0.578 (inactive) | -0.0478 (inactive) and -0.166 (inactive) | -0.335 (inactive) and -0.685 (inactive) | -0.664 (inactive) and -0.923 (inactive) | -0.244 and -1.69 | 0.0009 and -0.0369
6 | C=CCN(C(=O)C1N(c2c(Cl)cccc2CO)C(=O)C2C(C(=O)O)C3C=CC21O3)C(C)(C)C (centres undefined) | 0.0972 and 0.393 | 0.134 (inactive) and -0.493 (inactive) | -0.0453 (inactive) and 1.02 (inactive) | -0.395 (inactive) and -0.725 (inactive) | -0.497 (inactive) and 0.053 (inactive) | 0.42 (inactive) and -1.92 (inactive) | 0.0114 (inactive) and 1.34 (inactive) | -0.228 (inactive) and 1.65 (inactive) | -0.338 and 0.957 | -0.217 and -0.113
7 | C[C@@H](ON=C1[C@H]2CCn3c(=O)n(-c4ccccc4)c(=O)n3[C@H]2[C@H](O)[C@@H]2O[C@H]12)c1cn([C@H](CO)Cc2ccccc2)nn1 | -1.08 | 0.394 (inactive) | -1.42 (inactive) | -0.469 (inactive) | -0.525 (inactive) | 0.122 (inactive) | 0.777 (inactive) | 1.12 (inactive) | -1.65 | -0.0208
8 | C=CCN(C(=O)C(c1cccs1)N(CCOCCO)C(=O)/C=C\C(=O)O)c1ccc(OC)cc1 (centres undefined) | 0.591 and 0.232 | -1.32 (inactive) and -1.58 (inactive) | 0.0173 (inactive) and 0.605 (inactive) | -1.05 (inactive) and -2.65 (inactive) | 1.07 (inactive) | -1.64 (inactive) and -1.09 (inactive) | 0.997 (inactive) and 1.72 (inactive) | 1.21 (inactive) and 2 (inactive) | 1.25 and 0.952 | 0.336 and -0.325
9 | CO[C@H]1COC(=O)[C@H](C)NC(=O)CC=C[C@@H](C)[C@H](OC)COC(=O)CC=C[C@@H]1C | 0.322 | 0.278 (inactive) | 0.845 (inactive) | 0.804 (inactive) | -0.519 (inactive) | 1.18 (inactive) | 0.901 (inactive) | -0.959 (inactive) | 0.636 | 0.234
10 | CCOC(=O)NN=C1C[C@@H](O)[C@@H](O)[C@@H]2[C@@H]3C(=O)N(Cc4ccc5c(c4)OCO5)C(=O)[C@@H]3CC[C@@H]12 | 0.321 | -0.143 (inactive) | 0.591 (inactive) | -0.225 (inactive) | 0.246 (inactive) | 0.52 (inactive) | 0.69 (inactive) | 0.819 (inactive) | 0.457 | -0.492
11 | C=CCN(CCCCC)C(=O)C1N(CCCCCCO)C(=O)C2C(C(=O)O)C3C=CC21O3 (centres undefined) | -0.382 and -0.569 | -0.0594 (inactive) and -0.411 (inactive) | -0.847 (inactive) and -0.718 (inactive) | 0.0615 (inactive) and -0.082 (inactive) | 0.0809 (inactive) and -0.966 (inactive) | -0.42 (inactive) and -0.52 (inactive) | 0.554 (inactive) and -0.272 (inactive) | 0.44 (inactive) and -0.188 (inactive) | -0.772 and -0.735 | -0.152 and 0.0785
12 | C=CCN(Cc1ccccc1)C(=O)C1N(c2ccc(CCO)cc2)C(=O)C2C(C(=O)O)C3C=CC21O3 (centres undefined) | -1.09 and -0.194 | -0.627 (inactive) and -0.3 (inactive) | -0.724 (inactive) and -1.11 (inactive) | 0.79 (inactive) and 0.0901 (inactive) | 0.0279 (inactive) and 0.345 (inactive) | 0.345 (inactive) and -0.744 (inactive) | 0.522 (inactive) and 0.134 (inactive) | 0.0943 (inactive) and -0.178 (inactive) | -0.821 and -0.623 | -0.0629 and -0.365
13 | Cc1ccc(S(=O)(=O)N[C@@H]2COC(=O)CC=C[C@@H](C)[C@@H]3C=C[C@H](O)[C@@H](COC(=O)CC=C[C@H]2C)O3)cc1 | -0.29 and 0.458 | -0.595 (inactive) and 0.228 (inactive) | -0.0856 (inactive) and 0.441 (inactive) | 0.178 (inactive) and -4.95 (inactive) | -0.212 (inactive) and -0.0781 (inactive) | -0.169 (inactive) and -0.14 (inactive) | 0.245 (inactive) and -1.15 (inactive) | 0.0957 (inactive) and -0.599 (inactive) | -0.541 and 0.341 | -0.138 and -0.124
14 | COC(=O)C1=C2N(Cc3ccccc3)C(C)=C(C(=O)OC)[C@@H](c3ccccc3)N2C(=O)[C@](O)(C(=O)OC)C1 | 1.08 and -0.565 | -0.875 (inactive) and -0.828 (inactive) | 0.7 (inactive) and 0.349 (inactive) | 0.268 (inactive) and -0.608 (inactive) | -0.318 (inactive) and 0.216 (inactive) | -0.321 (inactive) and 0.0615 (inactive) | 0.0099 (inactive) and -0.163 (inactive) | -0.184 (inactive) and -0.224 (inactive) | 1 and -0.272 | 0.0623 and 0.43
15 | CON(C)C(=O)c1nnc2c3ccccc3n(S(=O)(=O)c3ccc(C)cc3)c2n1 | -0.311 and -0.466 | -0.148 (inactive) and -0.378 (inactive) | -0.125 (inactive) and -0.498 (inactive) | 0.354 (inactive) and -0.588 (inactive) | -0.446 (inactive) and 0.757 (inactive) | -0.469 (inactive) and -0.226 (inactive) | -0.339 (inactive) and 0.046 (inactive) | -0.512 (inactive) and -0.404 (inactive) | -0.691 and -0.232 | -0.146 and 0.687
16 | C=CCN(CCCCC)C(=O)C(c1cccs1)N(C(=O)/C=C\C(=O)O)c1ccc(CCO)cc1 (centres undefined) | -0.524 and -0.698 | -0.238 (inactive) and -0.173 (inactive) | -0.585 (inactive) and -0.372 (inactive) | -0.249 (inactive) and -0.533 (inactive) | -0.553 (inactive) and -0.621 (inactive) | 0.741 (inactive) and 0.428 (inactive) | 0.191 (inactive) and 0.129 (inactive) | 0.712 (inactive) and 0.685 (inactive) | -0.359 and -0.583 | -0.346 and -0.138
17 | CCCNC(=O)OC[C@H]1O[C@H](CCON=C(C)CCN2CCc3nc(-c4ccccc4)c(-c4ccccc4)cc3C2)C=C[C@@H]1Oc1ccc(OC)cc1 | 0.0965 | -0.238 (inactive) | -0.53 (inactive) | 0.672 (inactive) | 0.347 (inactive) | 1.13 (inactive) | 0.324 (inactive) | -1.58 (inactive) | 0.0105 | -0.193
18 | CC(C)N1CC=CC23O[C@@H]4C=CCCOC(=O)C4[C@H]2C(=O)N(C(C)CO)[C@@H]3C1=O (some centres undefined) | -0.0777 and -1.21 | -1.44 (inactive) and 0.111 (inactive) | 0.963 (inactive) and 0.93 (inactive) | -0.0877 (inactive) and 1.49 (inactive) |  | -1.2 (inactive) and 0.934 (inactive) | 1.2 (inactive) and 1.42 (inactive) | 0.847 (inactive) and 1.13 (inactive) | 1.32 and 0.67 | -0.128 and -0.133
19 | C=CCN(C(=O)C(c1cccs1)N(C(=O)/C=C\C(=O)O)c1c(Cl)cccc1CO)c1ccc(OC)cc1 (centres undefined) | 0.154 and -2.56 | -2.07 (inactive) and -1.37 (inactive) | 1.02 (inactive) and -0.0953 (inactive) | -5.76 (inactive) and -2.28 (inactive) | -0.18 (inactive) | -0.736 (inactive) and 0.0288 (inactive) | 0.976 (inactive) and 0.515 (inactive) | 1.11 (inactive) and 0.57 (inactive) | 0.509 and -0.0282 | 0.0264 and -0.0795
